Drawing on PubChem BioAssay (NCATS), this text covers outcome and Potency for 12 compounds.

Records with an inconclusive call do not appear. More than one record can exist for a structure, and the calls need not agree. Calls of active or inactive are those of the source. Unless noted, the call rests on the fitted dose curve; in most records, active means well fitted curve in the direction sought with a large enough effect; inconclusive means small, poorly fitted or top-dose-only effect, or another doubt; inactive means no such curve, though single readings can be large; an effect the other way counts as inactive or inconclusive.

Assay [1] in a line: Cytometric Cell-Based qHTS for Inhibitors of the mTORC1 Signaling Pathway in MEF (Tsc2-/-, p53-/-) Cells (AID 2660).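 Further: Tsc2 and p53 null MEFs carrying empty vector with compound for 24 h; percent of cells above a phospho-rpS6 to PI ratio cutoff in each well; series mostly up to about 38 µM.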 In short, it runs like this:
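Cells are plated, treated with compound for 24 hrs at 37 degree Celsius, then fixed, blocked and immunostained for phospho-rpS6 Ser235/236. Propidium iodide counterstain follows. Per-well % positive cells is derived from the PI-normalized phospho-S6 signal.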

Assay [2] in a line: High Content Imaging Cell-Based qHTS for Inhibitors of the mTORC1 Signaling Pathway in MEF Cells (AID 2667). Further: potency means the concentration at half of the fitted maximal effect. In short, it runs like this: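 Immunofluorescence for rpS6 phosphorylation in MEFs of Tsc2-/-, p53-/- background rescued with WT Tsc2. Compound exposure lasted 24 hrs. Inhibition was scored against rapamycin-treated control wells.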
The nature of assay [3]: Cytometry Cell-Based qHTS for Inhibitors of the mTORC1 Signaling Pathway in MEF cells (AID 2668).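 Further: Tsc2-/- p53-/- mouse embryonic fibroblasts stably re-expressing wild-type Tsc2; percent cells positive for phospho-rpS6 Ser235/236 relative to propidium iodide stain; series mostly up to about 38 µM.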 An outline of the steps:
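Tsc2-/-, p53-/- MEFs re-expressing WT Tsc2; cpd 24 hrs, 37 degree Celsius; PFA fix, Alexa-488 p-rpS6 (Ser235/236) Ab 2 hrs RT, PI counterstain; Acumen 488nm scan; p-S6/PI ratio → % positive cells; PI count = viability.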
For orientation: In qHTS, concentration-response curves come from the screen itself.

The target in assay [4] is Ubiquitin carboxyl-terminal hydrolase 2 (Homo sapiens) (UniProt O75604). Briefly: qHTS Validation Assay for Inhibitors of Ubiquitin-specific Protease USP2a Using CHOP2 as the Reporter (AID 463106). In short, it runs like this: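 10nM USP2 core + cpd, 30min RT; add 25nM Ub-CHOP2/25nM substrate; 60min RT; FI 485/531nm. Buffer Tris pH 8.0, CaCl2, BME, CHAPS. Norm. to NEM = 100% inhibition; time-zero read flags fluorescent artifacts.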
Chain of Ubiquitin carboxyl-terminal hydrolase 2 (Homo sapiens) (O75604 whole entry, looked up): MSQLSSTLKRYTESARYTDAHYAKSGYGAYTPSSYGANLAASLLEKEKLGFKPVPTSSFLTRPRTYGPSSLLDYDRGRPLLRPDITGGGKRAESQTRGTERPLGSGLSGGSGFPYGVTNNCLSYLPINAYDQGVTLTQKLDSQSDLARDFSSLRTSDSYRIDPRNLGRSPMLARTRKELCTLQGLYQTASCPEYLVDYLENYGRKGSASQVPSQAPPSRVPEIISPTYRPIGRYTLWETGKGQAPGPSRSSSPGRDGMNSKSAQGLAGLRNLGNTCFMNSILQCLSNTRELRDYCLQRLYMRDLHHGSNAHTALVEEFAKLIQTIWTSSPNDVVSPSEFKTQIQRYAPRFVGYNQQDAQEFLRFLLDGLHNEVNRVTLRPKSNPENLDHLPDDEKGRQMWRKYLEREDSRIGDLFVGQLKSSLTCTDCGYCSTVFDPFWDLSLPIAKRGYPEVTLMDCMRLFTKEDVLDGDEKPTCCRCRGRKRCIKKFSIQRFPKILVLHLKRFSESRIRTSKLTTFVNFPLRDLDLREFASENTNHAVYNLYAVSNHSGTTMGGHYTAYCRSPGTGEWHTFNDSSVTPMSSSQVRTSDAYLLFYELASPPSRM

Assay [5] has as its target DNA polymerase III PolC-type (Bacillus subtilis (strain 168)) (UniProt P13267). Briefly: qHTS Validation Assay for the Inhibitors of DNA Replication in Gram-Positive Bacteria (AID 485295).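 Further: reconstituted holoenzyme with PolC plus beta clamp SSB and primase; PicoGreen fluorescence of double-stranded DNA made on primed circular M13 template; series mostly up to about 57 µM.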 In short, it runs like this:
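First, compound is mixed with the reconstituted replication complex and held at room temperature. Next, circular single-stranded M13Gori with nucleotides starts synthesis. Finally, PicoGreen in EDTA halts the reaction and stains double-stranded product for fluorescence reading.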

Assay [6] deals with Tumor susceptibility gene 101 protein (Homo sapiens) (UniProt Q99816). Put plainly: qHTS Validation Assay for Iinhibitors of HIV-1 Budding by Blocking the Interaction of PTAP/TSG101 (AID 485342; calls by dose curve). An outline of the steps: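 Binding of a FITC-tagged PTAP-motif peptide (50 nM) to the Tsg101 binding domain (10 uM) is monitored by fluorescence polarization. Compounds are pin-delivered before peptide addition, and incubation runs 20 min at room temperature.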
Chain of Tumor susceptibility gene 101 protein (Homo sapiens) (Q99816 whole entry, looked up, the tested form may be a part): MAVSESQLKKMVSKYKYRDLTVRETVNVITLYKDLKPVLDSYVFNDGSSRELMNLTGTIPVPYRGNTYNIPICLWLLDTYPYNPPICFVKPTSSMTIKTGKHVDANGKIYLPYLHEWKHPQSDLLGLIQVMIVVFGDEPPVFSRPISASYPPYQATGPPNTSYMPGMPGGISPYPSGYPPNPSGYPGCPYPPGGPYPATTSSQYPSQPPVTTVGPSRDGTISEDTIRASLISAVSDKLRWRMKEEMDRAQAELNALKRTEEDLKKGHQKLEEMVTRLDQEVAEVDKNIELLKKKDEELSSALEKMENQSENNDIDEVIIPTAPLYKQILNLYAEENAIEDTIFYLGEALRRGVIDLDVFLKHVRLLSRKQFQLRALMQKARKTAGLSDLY

Assay [7] concerns the target Beta-2 adrenergic receptor (Homo sapiens) (UniProt P07550). Put plainly: qHTS validation assay of beta-arrestin-biased ligands of beta2-adrenergic receptor (AID 485366). An outline of the steps: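 Values derive from curve-fitted %Activity of a luminescent beta-arrestin recruitment reporter; compounds tested up to 46 microM on Tango cells for 18 hr at 37 degrees C, 5% CO2.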

Assay [8] has as its target ATP-dependent 6-phosphofructokinase (Trypanosoma brucei brucei) (UniProt O15648). Briefly: qHTS Validation Assay to Find Inhibitors of T. brucei phosphofructokinase (AID 485368). In short, it runs like this:
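Enzyme reaction in triethanolamine buffer pH 8.0 with 5 mM MgCl2, 0.01% Tween20 and 0.1% BSA; PFK 1.25 nM, F6P 0.5 mM, ATP 0.1 mM, 45 min RT. ADP quantified by ADP-Glo.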

Assay [9] in a line: Quantitative high throughput screen for delayed death inhibitors of the malarial parasite plastid, 48 hour incubation (AID 488752). Further: nearly all actives have a fitted effect of over 65% in size. Further: potency means the concentration at half of the fitted maximal effect. In short, it runs like this:
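Readout is firefly luciferase luminescence from a reporter integrated into the parasite genome, with lower signal taken as inhibited growth. Infected red cells (0.1% parasitemia, 2% hematocrit final) are cultured with compound for one 48 h cycle at 37 C.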

For assay [10], the target named is Thioredoxin reductase 1, cytoplasmic (Rattus norvegicus) (UniProt O89049). Briefly: qHTS Assay for Substrates of Mammalian Selenoprotein Thioredoxin Reductase 1 (TrxR1) (AID 488772).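 Further: NADPH fluorescence in the first read after selenite addition and not the 8 min delta; series mostly up to about 57 µM; a drop in NADPH fluorescence below the no-compound background marks a TrxR1 substrate.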 An outline of the steps:
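Quantitative HTS in Tris-HCl buffer at pH 7.5 with EDTA and Tween-20, using rat TrxR1, 400 uM NADPH and 400 uM selenite (final). A fall in initial NADPH fluorescence relative to background marked substrate behaviour.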

For assay [11] the target is unchanged. Briefly: qHTS Assay for Inhibitors of Mammalian Selenoprotein Thioredoxin Reductase 1 (TrxR1) (AID 488773).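 Further: drop in NADPH fluorescence over an 8 min run after selenite addition; series mostly up to about 57 µM; nearly all actives have a fitted effect of over 40% in size.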 To be noted: Potency: inhibition. An outline of the steps:
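Steps: enzyme (90 nM) plus NADPH (400 uM final), 5 min at ~22 deg C; compound added, 15 min; selenite (400 uM final) added; fluorescence followed for 8 min. Concentration-response curves derived from the normalized delta values.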

Assay [12] deals with Flap endonuclease 1 (Homo sapiens) (UniProt P39748). Put plainly: qHTS Validation Assay for the Inhibitors of Human Flap endonuclease 1 (FEN1) (AID 488816). Further: potency means the concentration at half of the fitted maximal effect. In short, it runs like this:
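Readings taken at 0 and 15 min after starting the reaction with 50 nM (final) substrate supplied the signal. Compounds had first sat with 10 nM FEN1 reagent for 15 min at room temperature. Values come from Hill-equation concentration-response fits.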

Assay [13] deals with M-phase phosphoprotein 8 (Homo sapiens) (UniProt Q99549). Put plainly: qHTS Validation Assay for Inhibitors for MPP8 Chromodomain Interactions with Methylated Histone Tails (AID 488949). Further: nearly all actives have a fitted effect of over 55% in size. Further: potency means the concentration at half of the fitted maximal effect. An outline of the steps:
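50 nM MPP8 + 50 nM b-H3K9me3 peptide, PBS pH 7.4/0.01% Tween-20, 30 min RT; + cpd 30 min RT; + AlphaScreen donor/Ni-chelate acceptor beads 10 ug/mL final, 30 min dark; luminescence read.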

The target of assay [14] is Chromobox protein homolog 1 (Homo sapiens) (UniProt P83916). Put plainly: qHTS Validation Assay for Inhibitors of HP1-beta Chromodomain Interactions with Methylated Histone Tails (AID 488953).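 Further: loss of AlphaScreen luminescence from HP1-beta binding biotinylated H3K9me3 peptide; series mostly up to about 110 µM; nearly all actives have a fitted effect of over 50% in size.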 An outline of the steps: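 50 nM HP1-beta + 50 nM biotin-H3(1-18)K9me3, PBS pH 7.4, 0.01% Tween-20, 30 min RT; compound added, 30 min RT; AlphaScreen beads 10 ug/mL final, 30 min dark; luminescence read.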
Chain of Chromobox protein homolog 1 (Homo sapiens) (P83916 whole entry, looked up): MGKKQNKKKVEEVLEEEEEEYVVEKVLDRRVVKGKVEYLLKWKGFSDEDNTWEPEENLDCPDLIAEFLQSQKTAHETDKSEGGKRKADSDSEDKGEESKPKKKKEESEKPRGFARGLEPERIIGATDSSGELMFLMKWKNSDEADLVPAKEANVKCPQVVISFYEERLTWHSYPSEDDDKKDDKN

For assay [15], the target named is Methanococcus maripaludis chaperonin (MmCpn) (UniProt Q6LX38). Put plainly: High-Throughput Screening for Modulators of Cytosolic Chaperonin Activity: MmCpn Primary Screen (AID 488978).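 Further: 50 nM MmCpn enzyme hydrolysing 30 µM ATP at 37 °C.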 An outline of the steps: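 Steps: chaperonin 50 nM final; add compound, 5 min RT; start with ATP, 30 uM final; hold 10 min at 37C; add ADP Transcreener HTRF reagent, 5 min; read ex 320, em 590 and 665 nm.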
Chain of Methanococcus maripaludis chaperonin (MmCpn) (Q6LX38 1-543): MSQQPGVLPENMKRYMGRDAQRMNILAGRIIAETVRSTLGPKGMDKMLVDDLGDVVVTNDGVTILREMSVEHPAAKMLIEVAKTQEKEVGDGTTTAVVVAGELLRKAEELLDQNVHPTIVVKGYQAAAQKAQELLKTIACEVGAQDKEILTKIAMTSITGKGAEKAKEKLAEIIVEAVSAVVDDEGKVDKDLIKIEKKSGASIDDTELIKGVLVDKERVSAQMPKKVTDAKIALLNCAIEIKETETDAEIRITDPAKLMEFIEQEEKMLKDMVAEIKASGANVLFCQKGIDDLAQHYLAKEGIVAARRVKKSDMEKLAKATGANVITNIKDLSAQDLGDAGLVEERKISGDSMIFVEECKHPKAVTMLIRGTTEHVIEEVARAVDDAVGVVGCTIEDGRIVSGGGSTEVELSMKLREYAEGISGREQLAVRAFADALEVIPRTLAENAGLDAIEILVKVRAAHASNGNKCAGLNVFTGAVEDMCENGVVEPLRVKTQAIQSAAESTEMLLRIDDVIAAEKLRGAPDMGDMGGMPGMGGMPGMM

A short description of assay [16]: Validation screen for small molecules that induce DNA re-replication in MCF 10A normal breast cells (AID 463097). Further: nearly all actives have a fitted effect of over 60% in size. In short, it runs like this: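 Image-based qHTS: normal breast cells are incubated with compound for 48 hr, stained with Hoechst, and scanned for total nuclear fluorescence. Compounds raising the fraction of nuclei with elevated DNA content count as re-replication inducers.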

A short description of assay [17]: Quantitative high throughput screen for delayed death inhibitors of the malarial parasite plastid, 96 hour incubation (AID 488745). Further: nearly all actives have a fitted effect of over 70% in size. Further: potency means the concentration at half of the fitted maximal effect. An outline of the steps:
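Infected erythrocytes were added to compound in Albumax-supplemented RPMI 1640 at 0.1% parasitemia and 2% hematocrit (final), incubated 96 h at 37 C under 5% CO2, then luciferase reagent was added and luminescence measured.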

Assay [18] in a line: High Content Imaging Cell-Based qHTS for Inhibitors of the mTORC1 Signaling Pathway in MEF (Tsc2-/-, p53-/-) Cells (AID 2666).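 Further: percent of cells scored positive for phospho-rpS6 Ser235/236 immunostaining by imaging.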 In short, it runs like this: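 Cells were plated, dosed with compound after 24 hrs, and incubated another 24 hrs at 37 degree Celsius. Fixed cells were immunostained for phospho-rpS6 Ser235/236 and counterstained, and the normalized signal was scored as % active cells against rapamycin and DMSO controls.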

Assay [19] in a line: qHTS Validation Assay to Find Inhibitors of Chronic Active B-Cell Receptor Signaling (AID 485345; active means well fitted curve in the direction sought with a large enough effect in the main read-out, with a control signal flat, not every such curve was filed as active). In short, it runs like this: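 Read-out: ratio of filter-corrected green (IkappaBalpha fusion) to red (native) luciferase signal in doxycycline-induced TMD8 cells after 4 h at 37C. Titration spanned 46 uM–3 nM; Data were normalised to basal cells and 10 uM MG-132 wells.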

Chain of M-phase phosphoprotein 8 (Homo sapiens) (Q99549 whole entry, looked up): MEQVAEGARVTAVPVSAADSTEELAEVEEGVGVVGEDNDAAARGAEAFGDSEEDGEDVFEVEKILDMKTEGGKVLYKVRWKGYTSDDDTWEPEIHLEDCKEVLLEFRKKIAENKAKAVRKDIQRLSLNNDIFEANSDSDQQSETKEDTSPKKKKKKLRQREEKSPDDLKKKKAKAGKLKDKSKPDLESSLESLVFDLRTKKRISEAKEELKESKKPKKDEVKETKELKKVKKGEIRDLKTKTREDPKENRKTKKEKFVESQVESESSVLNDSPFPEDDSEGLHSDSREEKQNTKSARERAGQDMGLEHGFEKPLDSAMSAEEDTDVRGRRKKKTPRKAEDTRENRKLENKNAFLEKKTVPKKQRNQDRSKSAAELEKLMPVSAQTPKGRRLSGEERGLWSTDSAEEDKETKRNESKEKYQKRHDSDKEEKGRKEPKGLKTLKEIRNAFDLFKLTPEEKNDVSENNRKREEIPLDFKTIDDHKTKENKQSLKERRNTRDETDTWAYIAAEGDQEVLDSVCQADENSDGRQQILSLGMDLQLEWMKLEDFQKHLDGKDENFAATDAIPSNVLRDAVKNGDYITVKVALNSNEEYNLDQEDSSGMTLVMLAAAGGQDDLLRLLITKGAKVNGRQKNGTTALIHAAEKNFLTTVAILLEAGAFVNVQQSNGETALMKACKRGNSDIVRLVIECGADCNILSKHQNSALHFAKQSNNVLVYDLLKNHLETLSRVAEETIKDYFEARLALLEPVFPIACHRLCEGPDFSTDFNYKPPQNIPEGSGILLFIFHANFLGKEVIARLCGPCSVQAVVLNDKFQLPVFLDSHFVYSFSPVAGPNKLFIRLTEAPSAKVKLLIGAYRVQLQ
Chain of Beta-2 adrenergic receptor (Homo sapiens) (P07550 whole entry, looked up): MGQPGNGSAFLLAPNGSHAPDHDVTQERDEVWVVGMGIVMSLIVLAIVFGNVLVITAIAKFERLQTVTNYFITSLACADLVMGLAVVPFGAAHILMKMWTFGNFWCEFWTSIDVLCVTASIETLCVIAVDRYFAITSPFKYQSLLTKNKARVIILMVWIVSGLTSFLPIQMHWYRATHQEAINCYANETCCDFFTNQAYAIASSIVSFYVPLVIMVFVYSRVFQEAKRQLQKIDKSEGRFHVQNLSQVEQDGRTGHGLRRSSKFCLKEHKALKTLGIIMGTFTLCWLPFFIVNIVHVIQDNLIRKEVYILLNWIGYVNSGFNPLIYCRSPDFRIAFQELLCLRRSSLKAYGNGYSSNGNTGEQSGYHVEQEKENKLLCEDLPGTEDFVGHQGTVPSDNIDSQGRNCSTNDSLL
Chain of Flap endonuclease 1 (Homo sapiens) (P39748 whole entry, looked up): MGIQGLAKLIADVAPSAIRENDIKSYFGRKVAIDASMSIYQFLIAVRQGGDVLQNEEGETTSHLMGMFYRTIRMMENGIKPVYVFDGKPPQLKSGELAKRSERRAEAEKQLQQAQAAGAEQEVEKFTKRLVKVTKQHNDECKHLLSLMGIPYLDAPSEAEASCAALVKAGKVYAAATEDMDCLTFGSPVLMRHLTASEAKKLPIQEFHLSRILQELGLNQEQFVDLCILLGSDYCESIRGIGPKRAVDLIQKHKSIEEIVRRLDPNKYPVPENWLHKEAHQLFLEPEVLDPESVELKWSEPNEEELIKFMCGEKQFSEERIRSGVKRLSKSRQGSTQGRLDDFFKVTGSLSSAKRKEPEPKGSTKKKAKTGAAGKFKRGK
Chain of ATP-dependent 6-phosphofructokinase (Trypanosoma brucei brucei) (O15648 whole entry, looked up): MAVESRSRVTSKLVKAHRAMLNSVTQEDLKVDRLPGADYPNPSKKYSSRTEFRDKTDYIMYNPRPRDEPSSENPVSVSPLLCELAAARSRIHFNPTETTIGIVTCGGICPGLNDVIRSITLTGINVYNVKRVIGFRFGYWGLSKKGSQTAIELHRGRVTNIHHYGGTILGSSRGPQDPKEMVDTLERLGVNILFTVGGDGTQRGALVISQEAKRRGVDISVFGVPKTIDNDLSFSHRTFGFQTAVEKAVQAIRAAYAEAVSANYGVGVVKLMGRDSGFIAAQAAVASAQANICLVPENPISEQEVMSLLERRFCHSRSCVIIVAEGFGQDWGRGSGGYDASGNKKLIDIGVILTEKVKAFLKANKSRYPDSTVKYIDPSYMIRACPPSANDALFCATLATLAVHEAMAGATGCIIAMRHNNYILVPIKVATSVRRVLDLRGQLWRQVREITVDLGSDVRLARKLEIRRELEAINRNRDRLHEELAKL
Chain of Thioredoxin reductase 1, cytoplasmic (Rattus norvegicus) (O89049 whole entry, looked up): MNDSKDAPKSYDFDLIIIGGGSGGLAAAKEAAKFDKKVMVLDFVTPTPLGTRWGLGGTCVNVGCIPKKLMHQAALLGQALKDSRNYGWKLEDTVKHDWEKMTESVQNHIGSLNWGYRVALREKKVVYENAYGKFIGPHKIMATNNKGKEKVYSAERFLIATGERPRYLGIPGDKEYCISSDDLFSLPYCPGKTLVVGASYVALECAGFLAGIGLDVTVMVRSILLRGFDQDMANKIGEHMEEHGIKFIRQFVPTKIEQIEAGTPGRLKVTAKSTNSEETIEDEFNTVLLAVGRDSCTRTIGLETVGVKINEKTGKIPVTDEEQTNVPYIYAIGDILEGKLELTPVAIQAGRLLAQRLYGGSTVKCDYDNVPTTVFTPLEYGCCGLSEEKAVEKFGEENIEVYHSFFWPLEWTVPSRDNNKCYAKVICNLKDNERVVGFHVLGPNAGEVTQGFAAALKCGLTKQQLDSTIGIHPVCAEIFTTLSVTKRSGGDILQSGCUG

With `CCCn1c(=O)c2[nH]c(C3CCCC3)nc2n(CCC)c1=O`, the result in assay [1], in assay [6], in assay [7], in assay [10] and in assay [15] was inactive. In addition, the Potency entry in [2], in [3], in [4], in assay [5], in assay [8] and in assay [9] was “inactive” each time. The Potency result in assay [11], in assay [12], in assay [13] and in assay [14] was “inactive” each time.
For `C#CCn1c(=O)c2c(ncn2C)n(C)c1=O`, the result in assay [1], in assay [6], in assay [7], in [10] and in assay [15] was inactive. Also, the Potency result in assay [2], in assay [3], in assay [16], in [4], in [5] and in assay [8] was “inactive” in each case. Moreover, the Potency entry in assay [17], in [9], in assay [11], in [12], in [13] and in [14] was “inactive” in each case.
Consider `CCOC(=O)C12CC1/C(=N/O)c1ccccc1O2` (stereo unspecified), for which the Potency result in assay [18], in assay [2], in [3], in assay [16], in assay [4] and in [5] was “inactive” in each case. The Potency entry in assay [17], in [9], in assay [11] and in assay [12] was “inactive” each time. Also, the result in assay [6], in assay [19], in [7], in [10] and in assay [15] was inactive.
Take `Cc1cc2c(cc1Cl)N(C(=O)Nc1ccnc3ccccc13)CC2`: the call in assay [1], in assay [6], in assay [19], in assay [7] and in [10] was inactive. The Potency result in [3], in assay [16], in [4], in assay [5], in [17] and in assay [9] was “inactive” each time. In addition, the Potency result in [11], in assay [12] and in assay [13] was “inactive” in each case.
As for `Cn1c(=O)[nH]c2ncn(C)c2c1=O`, the Potency entry in assay [18], in assay [2], in [3], in assay [16], in assay [4] and in assay [5] was “inactive” throughout. Moreover, the Potency result in assay [8], in assay [17], in assay [9], in [11], in [12] and in assay [13] was “inactive” each time. Moreover, the Potency entry in assay [14] is “inactive”. In addition, the compound was classed as inactive in assay [6], in [19], in [7], in assay [10] and in [15].
Consider `Cc1nc(N=Nc2ccc(S(=O)(=O)O)cc2S(=O)(=O)O)c(COP(=O)(O)O)c(C=O)c1O`, for which the outcome in assay [1], in assay [6], in [19] and in assay [10] was inactive. The Potency result in assay [2], in assay [3], in [16], in assay [4], in [5] and in [17] was “inactive” each time. Moreover, the Potency result in assay [9], in assay [11], in assay [12], in [13] and in assay [14] was “inactive” throughout.
Take `CCc1ccc2c(-c3cccc(Cl)c3)nc(=O)n(CC)c2n1`: the call in [1], in assay [6], in assay [7], in assay [10] and in assay [15] was inactive. Further, the Potency result in assay [3], in [4], in assay [5], in assay [11], in assay [12] and in assay [13] was “inactive” each time.
In the case of `NCCNS(=O)(=O)c1cccc2c(Cl)cccc12`, the outcome in [1], in assay [6], in [7], in assay [10] and in assay [15] was inactive. The Potency in assay [2] is 16.5 µM (active). Also, the Potency result in assay [16], in [4], in assay [5], in assay [11] and in [12] was “inactive” in each case.
With `CC#CCOC(=O)c1c(C)nc2sc3c(c2c1N)CCC(O)C3` (stereo unspecified), the compound was classed as inactive in [1], in assay [6], in assay [19], in [7], in assay [10] and in assay [15]. The Potency result in [2], in assay [3], in assay [4], in assay [5], in [8] and in assay [11] was “inactive” throughout. Besides, the Potency entry in [12] and in [14] was “inactive” each time.
`COc1ccccc1N1CCN(CCCCNC(=O)c2ccc3ccccc3c2)CC1`: the call in [1], in assay [6], in assay [19], in [7], in assay [10] and in [15] was inactive. The Potency result in assay [16], in [4], in assay [5], in assay [8], in assay [11] and in assay [12] was “inactive” each time. In addition, the Potency result in assay [13] is “inactive”. In addition, the values for the Potency in assay [17] and in [9] were 2.94 µM (active) and 4.65 µM (active), respectively.
Take `Cn1c(=O)c2[nH]c(C3CCCC3)nc2n(C)c1=O`: the call in assay [1], in [6], in assay [7], in assay [10] and in assay [15] was inactive. In addition, the Potency entry in [2], in assay [3], in assay [16], in [4], in [5] and in assay [17] was “inactive” throughout. Moreover, the Potency entry in assay [9], in assay [11], in assay [12], in assay [13] and in assay [14] was “inactive” each time.
`NCC(O)c1ccc(O)c(O)c1` (stereo unspecified): the Potency result in [18], in assay [2], in assay [3], in [16], in assay [4] and in [5] was “inactive” in each case. Moreover, the Potency entry in [17] and in assay [9] was “inactive” in each case. Also, the outcome in [6], in [19], in assay [7], in assay [10] and in assay [15] was inactive. For the same compound, the Potency was 2.99 µM (active) in assay [12]; 22.4 µM (active) and inactive in assay [13].
